# In PubChem BioAssay (NCATS):
# Results filed as inconclusive are left out. Entries that show only a call come without a potency. Values without a mark were called inactive. The source made the active and inactive calls. Calls come from the whole dose curve; as a rule, active = well fitted curve in the direction sought with a large enough effect; inconclusive = small, poorly fitted or top-dose-only effect, or another doubt; inactive = no such curve, though single readings can be large; an effect the other way counts as inactive or inconclusive. Peptide text beside a SMILES is read from it.
# What was measured:
# [1] = biological target: Cellular tumor antigen p53 (Homo sapiens) (UniProt P04637); assay: Primary qHTS for small molecule compounds that upregulate eGFP-tagged delta133p53alpha (in N-terminal) cells. (AID 2060322); conditions: NCI-H358 eGFP-delta133p53alpha fluorescence, 24 h; activation: stronger effect = higher value; note: nearly all actives have a fitted effect of over 75% in size; note: potency is the fitted concentration of half-maximal effect; for activation: series mostly up to about 56 µM
# Chain of Cellular tumor antigen p53 (Homo sapiens) (P04637 whole entry, looked up): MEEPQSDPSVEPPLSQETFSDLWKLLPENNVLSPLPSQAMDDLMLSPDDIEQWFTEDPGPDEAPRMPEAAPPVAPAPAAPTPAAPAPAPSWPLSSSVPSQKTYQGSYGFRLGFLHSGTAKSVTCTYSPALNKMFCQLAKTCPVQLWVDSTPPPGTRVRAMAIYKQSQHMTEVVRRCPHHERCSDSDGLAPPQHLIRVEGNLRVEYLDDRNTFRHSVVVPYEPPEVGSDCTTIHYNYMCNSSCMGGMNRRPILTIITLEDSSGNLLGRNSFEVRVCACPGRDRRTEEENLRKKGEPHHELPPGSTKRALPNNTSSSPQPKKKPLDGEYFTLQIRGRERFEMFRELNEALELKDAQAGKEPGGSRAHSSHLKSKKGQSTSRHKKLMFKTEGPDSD
# Outline: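 NCI-H358 cells pre-induced 24 h with 10 ng/ml doxycycline to express N-terminal eGFP-delta133p53alpha, then dosed 24 h at 37C without doxycycline; fixed, Hoechst-stained, GFP intensity by laser scanning cytometry, normalized to DMSO (0%) and 57.5 uM 5-azacytidine (100%).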
# [2] = biological target: Aldehyde dehydrogenase, mitochondrial (Homo sapiens) (UniProt P05091); assay: qHTS for Inhibitors of the Aldehyde Dehydrogenase Family (ALDH2) Primary screen (AID 2061308); note: nearly all actives have a fitted effect of over 55% in size
# [3] = biological target: Retinaldehyde dehydrogenase 3 (Homo sapiens) (UniProt P47895); assay: qHTS for Inhibitors of the Aldehyde Dehydrogenase Family (ALDH1A3) Primary screen (AID 2061315)
SMILES,activation [1] [%],Potency [2],Potency [3],"activity change, negative = inhibition [2]","activity change, negative = inhibition [3]",Potency [1]
COCC(c1ccc(C(F)(F)F)cc1)N1CCN(C2(C)CCN(C(=O)c3c(C)ncnc3C)CC2)CC1C (stereo not given),12.4,inactive,inactive,–,–,–
Cc1ccc(F)cc1C(=O)Nc1ccc(C(=O)N2Cc3cccn3Cc3ccccc32)c(Cl)c1,1.67,inactive,inactive,–,–,–
C1CCN2CC3C[C@@H](CN4CCCC[C@@H]34)[C@H]2C1,-23.2,inactive,inactive,–,–,–
CC1=CC(=O)CC(C)(C)[C@@]1(O)CC[C@@H](C)O[C@@H]1O[C@H](CO)[C@@H](O)[C@H](O)[C@H]1O,29.5,inactive,inactive,–,–,–
CC(C)C[C@@H](N)C(=O)N[C@H]1C(=O)N[C@@H](CC(N)=O)C(=O)N[C@H]2C(=O)N[C@H]3C(=O)N[C@H](C(=O)N[C@H](C(=O)O)c4cc(O)cc(O)c4-c4cc3ccc4O)[C@H](O)c3ccc(c(Cl)c3)Oc3cc2cc(c3O[C@@H]2O[C@H](CO)[C@@H](O)[C@H](O)[C@H]2O[C@H]2C[C@](C)(N)[C@H](O)[C@H](C)O2)Oc2ccc(cc2Cl)[C@H]1O,6.33,inactive,inactive,–,–,–
CC1NC(=O)CNC(=O)C(C(C)C)NC(=O)C2CCCN2C(=O)C(C(C)C)NC(=O)C(Cc2c[nH]c3ccccc23)NC1=O (stereo not given) (cyclo(GAWVPV); configuration not given here),3.57,inactive,inactive,–,–,–
C=CC(C)(CCC=C(C)C)O[C@@H]1O[C@H](CO)[C@@H](O)[C@H](O)[C@H]1O (stereo not given in full),3.57,inactive,inactive,–,–,–
CC(C)CC[C@@H](O)[C@](C)(O)[C@H]1CC[C@@]2(O)C3=CC(=O)[C@@H]4C[C@@H](O)[C@@H](O)C[C@]4(C)[C@H]3CC[C@]12C,-7,inactive,inactive,–,–,–
CC(C)=CCC/C(C)=C/COCC1OC(n2ccc(=O)[nH]c2=O)C(O)C1O (stereo not given),17,inactive,inactive,–,–,–
CC12CCC3c4ccc(O)cc4CCC3C1CCC2OC1OC(C(=O)O)C(O)C(O)C1O (stereo not given),-11.7,inactive,inactive,–,–,–
NC[C@@H]1O[C@@H](O[C@@H]2[C@@H](O[C@@H]3O[C@H](CO)[C@@H](O)[C@H]3O)[C@H](O)[C@@H](N)C[C@H]2N)[C@@H](N)[C@H](O)[C@H]1O,-0.893,–,–,-0.412% [at 11.2 µM],-9.15% [at 11.2 µM],–
COC(=O)C1=CO[C@@H](O[C@@H]2O[C@H](CO)[C@@H](O)[C@H](O)[C@H]2O)[C@H]2[C@@H]1C=C[C@]21C=C([C@H](C)OC(=O)/C=C/c2ccc(O)cc2)C(=O)O1,–,inactive,inactive,–,–,2510 nM (active)
COC(=O)C[C@H]1C(C)(C)[C@H](OC(=O)C(C)C)[C@@]2(O)C(=O)[C@]1(C)C1CC[C@]3(C)C(CC(=O)O[C@H]3c3ccoc3)[C@]13O[C@@H]32 (stereo not given in full),-17.6,inactive,inactive,–,–,–
CC(=O)OCC(=O)Nc1cc(C#N)cc(NC(=O)COC(C)=O)c1Cl,2.33,inactive,inactive,–,–,–
Cc1coc2c1CC1OC1(C)CCC1OC1(C)C2 (stereo not given),4.46,inactive,inactive,–,–,–
CC(=O)NC1C(OC2CCC3(C)C(CCC4(C)C3CC=C3C5CC(C)(C)CCC5(C(=O)O)C(O)CC34C)C2(C)C)OC(CO)C(O)C1O (stereo not given),1.53,inactive,inactive,–,–,–
CC(=O)OC1C[C@@]2(C)[C@@H](CC[C@@H](C)[C@]23Cc2c(O)cc4c(c2O3)CNC4=O)C(C)(C)[C@@H]1O (stereo not given in full),9.92,inactive,inactive,–,–,–
C/C=C(\C)C(=O)OC[C@H]1O[C@@H](O[C@H]2[C@@H](O[C@H]3O[C@H](COC(=O)/C(C)=C/C)[C@@H](O)[C@H](O)[C@H]3O[C@@H]3O[C@H](CO)[C@@H](O)[C@H](OC(=O)/C(C)=C/C)[C@H]3O)O[C@H](COC(=O)/C(C)=C/C)[C@@H](O)[C@@H]2O)[C@H](O)[C@@H](O)[C@@H]1O,-25.2,inactive,inactive,–,–,–
CC1(C)CCC2(C(=O)O)C(O)CC3(C)C(=CCC4C5(C)CCC(OC6OC(CO)C(O)C(O)C6OC6OC(CO)C(O)C(O)C6OC6OCC(O)(CO)C6O)C(C)(C)C5CCC43C)C2C1 (stereo not given),-18.3,inactive,inactive,–,–,–
CC1=CC(=O)CC(C)(C)[C@H]1/C=C/C(CO)O[C@@H]1O[C@H](CO)[C@@H](O)[C@H](O)[C@H]1O (stereo not given in full),9.16,inactive,inactive,–,–,–
